Each structure is given as a SMILES string. The panel holds about 83,000 compounds, 20% with a hit somewhere; the sample as a whole holds those more often.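 Results are percent growth after 48 hours of single-concentration exposure. 100 means growth as in untreated cells, lower positive values show inhibition; negative values down to -100 show cell death.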 A number with no mark means an inactive call. Calls of active or inactive are those of the source. Rule for the calls: active = growth percent below 10; inactive = the rest.

The subject of this assay is DU-145 prostate. The assay is described as follows: NCI-60 one-dose screen, 48 h (100 = growth as untreated, 0 = no growth, -100 = all killed). The following applies: 10 µM unless noted.
Take `NCCNc1nc2ccccc2c2c(=O)c3cc(F)cc(Cl)c3sc12`: the growth was -92.6% (active). Regarding `C=C1C(=O)O[C@H]2[C@H]1CC/C(COC(=O)/C=C\C(=O)O)=C\CC[C@@]1(C)O[C@@H]21`, the growth was 112%. As to `COc1ccccc1C(=O)/C=C/c1ccccc1`, the growth was 32.1%. The value for `Cn1cc([C@@H]2Nc3ccc4[nH]ncc4c3[C@H]3[C@H]4CCC(C4)[C@H]32)c(C(F)(F)F)n1` was 72.9%. For `N#Cc1c(N)nc2c(c1N)C(c1ccc(F)cc1)c1ccc(N)cc1O2` (centres undefined), the growth was 110%.

For `O=C(CN1C=NC2C(N3CCOCC3)=NC=NC21)c1ccc(Br)cc1` (centres undefined), the growth was 107%. The value for `CCCCN1CCN(c2ccc3nc(-c4ccc5nc(-c6ccc(OCC)cc6)[nH]c5c4)[nH]c3c2)CC1` was 68.7%. Consider `CCN(CCO)CCNc1ccc(C)c2sc3cc(Cl)ccc3c(=O)c12`, for which the growth is 16.9%.

As to `Cc1nn(-c2nc3ccccc3[nH]2)c2c1C(c1ccc(OCC(N)=O)cc1)CC(=O)N2` (centres undefined), the growth was 107%. The value for `COC(=O)/C(CCC=C(C)C)=C1\[C@@H](OC(C)=O)C[C@@]2(C)[C@H]1C[C@@H](O)[C@H]1[C@@]3(C)CC[C@H](NCCO)[C@@H](C)[C@@H]3CC[C@@]12C` was 104%; that for `CCCc1c(C)c2sc(=O)[nH]c2[nH]c1=O` was 114%.

With `O=C(/C=C/c1ccc(Cl)cc1)c1ccc(Nc2nc(NCCO)nc(Nc3ccc(Cl)cc3)n2)cc1`, the growth was 67.7%. For `COc1cccc2c(=O)c3c(sc12)c(NCCCNCCO)nc1ccccc13`, the growth is 41.4%. `CCCCc1ccc(NS(=O)(=O)c2cc3c4c(c2)CCN4C(=O)CC3)cc1`: the growth was 16.4%. Take `O=C1/C(=C/c2ccc(O)cc2)COc2ccc(O)cc21`: the growth was 104%.

`Cc1cc(Nc2ccc(OCc3ccccc3)cc2)nc2cc(O)ccc12`: the growth was 86.4%. As for `O=C(c1nc2ccccc2[nH]1)C1[C@@H](c2cccc(O)c2)C2CC3CCCCC3N2[C@@]12C(=O)Nc1cc(Cl)ccc12` (some centres undefined), the growth is 43.7%. For the compound `O=c1oc2ccc(Br)cc2c(=O)n1-c1ccc(Br)cc1F`, the growth is 13.8%. As to `O=C(/C=C/c1ccc(C(F)(F)F)cc1)c1ccc(Nc2nc(NCCO)nc(N3CCOCC3)n2)cc1`, the growth is 13%. As to `C#CCn1cc(C=C2C(=O)N(C)C(=O)N(C)C2=O)c2cc(Cl)ccc21`, the growth was 112%.

Turning to `COc1ccc(/C=C2/SC(=O)N(CC(=O)N3CCN(c4cc5c(cc4F)c(=O)c(C(=O)O)cn5C4CC4)CC3)C2=O)cc1`, the growth was 115%. With `CCOC(=O)C1=C(C)N=c2s/c(=C\c3ccccc3O)c(=O)n2C1c1ccc(OC)c2ccccc12` (centres undefined), the growth was 43.5%.

Regarding `Nc1ccc(-c2ccc(-c3ccccc3N)c3[nH]c4ccccc4c23)cc1`, the growth is 10.2%. Then `CCOC(=O)c1c2c(n3cccc(Cl)c13)C(=O)c1ncccc1C2=O`, with 45.8%; and `O=C(Nc1ccc(C23CC4CC(CC(c5ccccc5)(C4)C2)C3)cc1)c1cccs1`, with 84.7%. `Cc1ccc2sc3c(NCCCNCCO)nc4ccccc4c3c(=O)c2c1`: the growth was 4.48% (active).

Regarding `COc1ccccc1N1CCN(C(CNS(=O)(=O)c2ccc(Cl)cc2)c2cccnc2)CC1` (centres undefined), the growth is 85.1%.

Regarding `CCn1c(-c2nonc2Nc2ccc(OC)cc2)nc2ccccc21`, the growth is 113%. As to `O=C(Nc1ccc(N2CCNCC2)cn1)c1[nH]ncc1Nc1ncnc2sc3c(c12)CCC3`, the growth was -52.1% (active).

For `O=C(/C=C/c1cccc(Cl)c1)OCc1ccc2cc1OCC#C/C=C\C#CCO2`, the growth is 119%. In the case of `C[n+]1c2ccccc2nc2ccc(NCCO)cc21`, the growth was 97.2%. Take `Nc1nc2c(ncn2[C@@H]2O[C@H](CS)[C@@H](O)[C@H]2O)c(=O)[nH]1`: the growth was 105%. In the case of `Cn1c(C(=O)c2cccc3ccccc23)nc2ccccc21`, the growth is 18.3%. Regarding `CC/C(=C(\CC)c1ccc(OCC[N+](C)(C)C)cc1)c1ccc(OC)cc1`, the growth was 94.9%. Regarding `O=C(Nc1ccc(F)cc1F)c1cc(I)ccc1O`, the growth is 19.1%. Consider `CC(C)Cn1c2c(c(=S)[nH]c1=O)CCC2`, for which the growth is 111%. The value for `CNCCNc1nc2ccccc2c2c(=O)c3cccc(C)c3sc12` was 27.8%; that for `COC(=O)c1c2c(c(C)[n+]([O-])c1C)C(=O)C(NCc1ccc(F)c(F)c1)=CC2=O` was 42%. As to `O=C(Cn1cc(COc2ncnc3c2cnn3-c2ccccc2)nn1)Nc1ccccn1`, the growth is 101%.

The values are drawn from PubChem BioAssay (NCI).
